The values that follow come from publication PMC5540273 (PLoS ONE, 2017).

Test systems include MAP3K15; MAP3K1; MAP3K2; MAP3K3; MAP3K4; MAP4K2; MAP4K3; MAP4K4; MAP4K5; MAPKAPK2.
Common to all, as to conditions: concentration: 1 μM,replicates: in singlicate; n = 1
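Note: KINOMEscan kinase panel screen.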

Take `Cn1ccc2ncnc(Oc3ccc(NC(=O)Nc4cccc(C(F)(F)F)c4)c(Cl)c3)c21`: the “%Inh” value came out at 0% with MAP3K15; 0% in the assay on MAP3K1; 6% in the assay on MAP3K2; 0% with MAP3K3; 4% in the assay with MAP3K4; 6% with MAP4K2. The “%Inh” value in the assay on MAP4K3 stood at 0%; in the assay on MAP4K4, 12%; in the assay on MAP4K5, 1%; in the assay with MAPKAPK2, 0%.
Regarding `Cc1cccc2c(-c3ccncc3)c(-c3ccc(F)cc3)nn12.Cl` [GW461487], the “%Inh” value with MAP3K15 is given as 100%; with MAP3K1, 13%; with MAP3K2, 19%; in the assay on MAP3K3, 0%; with MAP3K4 it was 20%; with MAP4K2, 0%. Also, the “%Inh” value with MAP4K3 was determined as 0%; with MAP4K4, 9%; in the assay with MAP4K5 it was 0%; in the assay with MAPKAPK2 it was 0%.
`COc1cc2c(Nc3ccc(NC(=O)c4ccccc4)cc3)ncnc2cc1OCCCN1CCOCC1` [GSK301329]: the “%Inh” value with MAP3K15 worked out at 0%; with MAP3K1 it was 9%; with MAP3K2, 11%; with MAP3K3, 0%; in the assay with MAP3K4 it was 47%; in the assay with MAP4K2, 0%. Moreover, the “%Inh” value with MAP4K3 was determined as 6%; in the assay with MAP4K4 it was 11%; in the assay with MAP4K5, 63%; in the assay with MAPKAPK2, 23%.
Regarding `COc1cccc(C2=C(Nc3cccc(Cl)c3)C(=O)NC2=O)c1` [SB-341556], the “%Inh” value with MAP3K15 is 21%; in the assay with MAP3K1, 28%; in the assay with MAP3K2 it was 17%; in the assay with MAP3K3, 29%; in the assay on MAP3K4, 15%; in the assay on MAP4K2 it was 0%. In addition, the “%Inh” value in the assay on MAP4K3 is 84%; in the assay with MAP4K4, 19%; with MAP4K5, 2%; in the assay with MAPKAPK2, 20%.
As for `COC(=O)c1cccc(NC(=O)NC2CCN(c3ccnc(NCc4ccc(F)cc4)n3)CC2)c1` [GSK1379860], the “%Inh” value is given as 0% in the assay on MAP3K15; 24% with MAP3K1; 8% in the assay with MAP3K2; 0% with MAP3K3; 22% in the assay on MAP3K4; 0% in the assay on MAP4K2. The “%Inh” value in the assay on MAP4K3, with MAP4K4, with MAP4K5 and in the assay on MAPKAPK2 was 0% each time.
Consider `NC(=O)c1ccc(-c2cc3ncnc(SCC(=O)O)c3s2)cc1`, for which the “%Inh” value in the assay with MAP3K15, in the assay with MAP3K1, in the assay with MAP3K2, in the assay with MAP3K3, with MAP3K4 and in the assay with MAP4K2 was 0% throughout. Besides, the “%Inh” value was 0% in the assay with MAP4K3, 5% in the assay with MAP4K4, 1% in the assay on MAP4K5 and 0% in the assay with MAPKAPK2.
Consider `Cn1ccc2ncnc(Oc3ccc(NC(=O)Nc4cc(C(C)(C)C)on4)c(Cl)c3)c21`, for which the “%Inh” value with MAP3K15 amounted to 0%; in the assay with MAP3K1, 18%; in the assay with MAP3K2, 9%; with MAP3K3 it was 17%; in the assay with MAP3K4, 9%; in the assay with MAP4K2 it was 0%. The “%Inh” value is given as 11% with MAP4K3, 94% in the assay with MAP4K4, 25% in the assay on MAP4K5 and 0% with MAPKAPK2.
